{"source": "PubChem BioAssay (Tox21)", "note": "Results filed as inconclusive are left out. A call without a number means that no potency is given here. Unmarked numbers belong to inactive results. Active and inactive are the calls of the source. Calls come from the whole dose curve."}
{"assay": "p53 small molecule agonists, cell-based qHTS assay: qHTS cell viability counter screen (AID 1963581); note: nearly all actives have a fitted effect of over 45% in size", "conditions": "p53RE-bla HCT-116 viability, ATP luminescence, 16 h; series mostly up to 66 µM; activity change, negative = cytotoxicity: at the top concentration", "description": "National Center for Advancing Translational Sciences [NCATS]\nDivision of Preclinical Innovation [DPI]\nU.S. Environmental Protection Agency [EPA]\nNational Institutes of Environmental Health Sciences [NIEHS]\nNational Toxicology Program [NTP]\nU.S. Food and Drug Administration [FDA]\np53, a tumor suppressor protein, is activated following cellular insult, including DNA damage and other cellular stresses. The activation of p53 regulates cell fate by inducing DNA repair, cell cycle arrest, apoptosis, or cellular senescence. The activation of p53, therefore, is a good indicator of DNA damage and other cellular stresses. The CellSensor p53RE-bla HCT-116 cell line (Invitrogen) contains a stably integrated beta-lactamase reporter gene under control of the p53 response elements. The activation of the reporter gene under culture conditions can be detected by fluorescence intensity. This cell line was used to screen the Tox21 compound library in a 1536-well plate format and to identify agonists that activate the p53 signaling pathway. The cytotoxicity of the Tox21 compound library against the p53 RE-bla HCT-116 cell line was tested in parallel by measuring the intra cellular ATP content in the same wells.\nTox21 Assay Protocol Summary:\nThe p53RE-bla cells were dispensed at 4,000 cells/5 ul/well in 1536-well black wall/clear bottom plates using a Multidrop dispenser. After the assay plates were incubated at a 37 C/5% CO2 incubator for 5 hours, 23 nL of compounds dissolved in DMSO, positive controls or DMSO only was transferred to the assay plate by a pin tool. The plates were incubated at 37 C for 16 hours. After 1 uL of LiveBLAzerTM B/G FRET substrate was added using a Flying Reagent Dispenser, the plates were incubated at room temperature for 2 hours, and fluorescence intensity was measured by an Envision plate reader. For cell viability readout that measures cytotoxicity, 4 ul/well of CellTiter-Glo reagent was added into the assay plates using a Flying Reagent Dispenser. After 30 min incubation at room temperature, the luminescence intensity in the plates was measured using a ViewLux plate reader."}
{"smiles": "CN(C)C(=O)C(c1ccccc1)c1ccccc1", "Potency": "inactive"}
{"smiles": "O=Cc1ccccc1", "activity change, negative = cytotoxicity": "6.26%"}
{"smiles": "Cc1ccccc1O", "Potency": "inactive"}
{"smiles": "CCn1cc[n+](C)c1C", "Potency": "inactive"}
{"smiles": "COc1c(C(C)(C)C)cc([N+](=O)[O-])c(C)c1[N+](=O)[O-]", "activity change, negative = cytotoxicity": "19%"}
{"smiles": "c1ccc(Nc2ccc3ccccc3c2)cc1", "Potency": "inactive"}
{"smiles": "O=C(O)Cc1ccccc1", "Potency": "inactive"}
{"smiles": "Brc1c(Br)c(Br)c(Oc2c(Br)c(Br)c(Br)c(Br)c2Br)c(Br)c1Br", "activity change, negative = cytotoxicity": "13.8% [at 13.5 µM]"}
{"smiles": "CCCCOC(=O)c1ccccc1C(=O)OCCCC", "Potency": "inactive"}
{"smiles": "Cc1ccc(N=CN(C)C=Nc2ccc(C)cc2C)c(C)c1", "Potency": "inactive"}
{"smiles": "N#CS", "Potency": "inactive"}
{"smiles": "ClC1=C(Cl)[C@]2(Cl)[C@@H]3[C@@H](Cl)[C@H](Cl)C[C@@H]3[C@@]1(Cl)C2(Cl)Cl", "activity change, negative = cytotoxicity": "-4.66%"}
{"smiles": "CC(C)=CC1C(C(=O)OCc2cccc(Oc3ccccc3)c2)C1(C)C", "note": "(stereo not given)", "Potency": "inactive"}
{"smiles": "CC(=O)C=C(C)C", "activity change, negative = cytotoxicity": "-8.73%"}
{"smiles": "CCC(=O)OC1(c2ccccc2)CCN(C)CC1", "activity change, negative = cytotoxicity": "-1.67%"}
{"smiles": "C[C@@H]1CN(C2CCC(C#N)(c3ccc(F)cc3)CC2)CC[C@]1(C(=O)O)c1ccccc1", "note": "(stereo not given in full)", "activity change, negative = cytotoxicity": "0.321% [at 30.3 µM]"}
{"smiles": "CCOP(=S)(OCC)OP(=S)(OCC)OCC", "Potency": "inactive"}
{"smiles": "O=Cc1cccc(Oc2ccccc2)c1", "Potency": "inactive"}
{"smiles": "CC(C(=O)c1ccccc1)N(C)C", "note": "(stereo not given)", "activity change, negative = cytotoxicity": "-20.6% [at 30.3 µM]"}
{"smiles": "C=CCN1C[C@H](C)N([C@H](c2ccc(C(=O)N(CC)CC)cc2)c2cccc(OC)c2)C[C@H]1C", "activity change, negative = cytotoxicity": "-18.6% [at 30.3 µM]"}
{"smiles": "C#CCN(C)[C@H](C)Cc1ccccc1", "Potency": "inactive"}
{"smiles": "c1ccc(-c2cccc(-c3ccccc3)c2)cc1", "Potency": "inactive"}
{"smiles": "Cc1[nH]c(=O)n(C(C)(C)C)c(=O)c1Cl", "Potency": "inactive"}
{"smiles": "Cc1cccc(C)c1NC(=O)CN1CCCC1=O", "Potency": "inactive"}
{"smiles": "O=C(Cl)C(Cl)Cl", "activity change, negative = cytotoxicity": "-7.23%"}
{"smiles": "CCOC(=O)c1cncn1C(C)c1ccccc1", "note": "(stereo not given)", "activity change, negative = cytotoxicity": "-10.5% [at 30.3 µM]"}
{"smiles": "O=C(CBr)c1ccc(O)cc1", "activity change, negative = cytotoxicity": "-8.93%"}
{"smiles": "CCCCC(C#N)(Cn1cncn1)c1ccc(Cl)cc1", "note": "(stereo not given)", "Potency": "inactive"}
{"smiles": "Oc1ccc(-c2ccccc2)cc1", "Potency": "inactive"}
{"smiles": "ClCCN1CCOCC1", "activity change, negative = cytotoxicity": "1.48%"}
{"smiles": "CC(C)C1(C)N=C(c2ncccc2C(=O)O)NC1=O", "note": "(stereo not given)", "activity change, negative = cytotoxicity": "4.65%"}
{"smiles": "CN(C)CCC#N", "Potency": "inactive"}
{"smiles": "Cn1c(-c2ccccc2)cc(-c2ccccc2)[n+]1C", "activity change, negative = cytotoxicity": "-2.59%"}
{"smiles": "CCC(C)c1ccc(O)cc1", "note": "(stereo not given)", "Potency": "inactive"}
{"smiles": "CN(C)C(=S)S", "activity change, negative = cytotoxicity": "13.1% [at 30.3 µM]"}
{"smiles": "CCOC(=O)C1(c2ccccc2)CCN(CCC(C#N)(c2ccccc2)c2ccccc2)CC1", "activity change, negative = cytotoxicity": "-21.4% [at 30.3 µM]"}
{"smiles": "CN(C)CCO", "activity change, negative = cytotoxicity": "-9.77%"}
{"smiles": "COP(N)(=O)SC", "note": "(stereo not given)", "Potency": "inactive"}
{"smiles": "Nc1ccccc1Cl", "activity change, negative = cytotoxicity": "0.796%"}
{"smiles": "CCCN(CCC)N=O", "Potency": "inactive"}
